# In PMC7862700, “An all-to-all approach to the identification of sequence-specific readers for epigenetic DNA modifications on cytosine”:
# Columns and labels:
# Assay in all cases: DAPPL (digital affinity profiling via proximity ligation, sequencing); 10 mM Tris-HCl pH 7.5, 50 mM NaCl, 1 mM DTT, 4% glycerol, room temperature, 30 min; GST-TFs on glutathione beads, 16-mer random dsDNA library, 0.1% formaldehyde crosslink after washing; high values mean tight binding
# FEV = target: T1, FEV (Homo sapiens, UniProt Q99581 1-238); conditions: protein: recombinant; tags: N-terminal GST; dsDNA, one strand shown
# T1 sequence: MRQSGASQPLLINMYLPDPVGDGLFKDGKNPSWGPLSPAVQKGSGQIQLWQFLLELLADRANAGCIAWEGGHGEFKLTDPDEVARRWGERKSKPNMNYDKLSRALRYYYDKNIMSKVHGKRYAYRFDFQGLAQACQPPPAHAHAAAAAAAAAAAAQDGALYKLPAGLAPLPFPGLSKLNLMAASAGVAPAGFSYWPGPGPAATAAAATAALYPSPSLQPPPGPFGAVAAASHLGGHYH
# In short: (§1)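 Each value of binding signal is a hexamer's read frequency for a factor divided by the same hexamer's frequency in the tag-only sample. Barcoded, bead-captured GST fusions of human transcription factors made in yeast were pooled with that sample and incubated with 200 nmole of a random double-stranded 16-mer DNA library in Tris/NaCl/DTT/glycerol buffer at room temperature for 30 min. Washing, 0.1% formaldehyde crosslinking, proximity ligation, PCR and Illumina NextSeq500 sequencing followed.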
# ETV5 = ETV5 (Homo sapiens, UniProt P41161 1-510); conditions: protein: recombinant; tags: N-terminal GST; dsDNA, one strand shown
# Sequence of ETV5 (P41161 whole entry): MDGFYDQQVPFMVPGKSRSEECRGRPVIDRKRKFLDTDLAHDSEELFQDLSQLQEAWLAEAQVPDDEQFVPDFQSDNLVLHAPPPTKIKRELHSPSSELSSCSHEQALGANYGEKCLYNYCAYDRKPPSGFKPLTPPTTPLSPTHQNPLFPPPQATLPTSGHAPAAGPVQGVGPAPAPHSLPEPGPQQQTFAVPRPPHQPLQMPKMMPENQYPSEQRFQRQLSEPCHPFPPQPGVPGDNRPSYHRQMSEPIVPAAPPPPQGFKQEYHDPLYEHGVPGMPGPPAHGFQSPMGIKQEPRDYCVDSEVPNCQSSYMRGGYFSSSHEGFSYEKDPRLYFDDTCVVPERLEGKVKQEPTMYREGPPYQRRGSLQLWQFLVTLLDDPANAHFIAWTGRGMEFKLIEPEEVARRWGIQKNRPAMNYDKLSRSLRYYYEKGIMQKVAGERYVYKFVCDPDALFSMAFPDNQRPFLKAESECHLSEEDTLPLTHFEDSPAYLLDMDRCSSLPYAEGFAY
# In short: as §1
# HSF1 = HSF1 (Homo sapiens, UniProt Q00613 1-529); conditions: protein: recombinant; tags: N-terminal GST; chain copies: 3; dsDNA, one strand shown
# Sequence of HSF1 (Q00613 whole entry): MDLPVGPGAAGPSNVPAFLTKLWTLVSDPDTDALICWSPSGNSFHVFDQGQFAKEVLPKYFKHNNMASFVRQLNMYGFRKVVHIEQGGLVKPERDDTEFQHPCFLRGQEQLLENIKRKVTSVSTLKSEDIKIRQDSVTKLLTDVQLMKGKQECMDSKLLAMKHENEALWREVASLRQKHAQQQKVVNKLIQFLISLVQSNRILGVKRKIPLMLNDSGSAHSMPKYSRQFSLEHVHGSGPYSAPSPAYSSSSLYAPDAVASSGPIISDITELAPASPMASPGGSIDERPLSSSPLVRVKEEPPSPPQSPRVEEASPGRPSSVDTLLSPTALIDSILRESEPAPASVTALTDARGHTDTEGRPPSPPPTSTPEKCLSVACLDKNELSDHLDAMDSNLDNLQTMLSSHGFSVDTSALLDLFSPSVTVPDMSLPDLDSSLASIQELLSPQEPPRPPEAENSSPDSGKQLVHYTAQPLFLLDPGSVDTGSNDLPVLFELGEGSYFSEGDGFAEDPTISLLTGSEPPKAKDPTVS
# In short: as §1
# SPIC = target: T2, SPIC (Homo sapiens, UniProt Q8N5J4 1-248); conditions: protein: recombinant; tags: N-terminal GST; dsDNA, one strand shown
# T2 sequence: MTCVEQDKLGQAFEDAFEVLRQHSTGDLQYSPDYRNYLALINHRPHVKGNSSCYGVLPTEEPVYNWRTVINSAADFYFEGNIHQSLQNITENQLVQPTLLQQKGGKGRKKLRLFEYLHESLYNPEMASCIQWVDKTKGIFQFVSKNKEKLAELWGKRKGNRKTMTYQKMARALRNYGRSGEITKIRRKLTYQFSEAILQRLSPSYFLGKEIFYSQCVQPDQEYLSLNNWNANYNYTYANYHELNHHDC
# In short: as §1
# ELF4 = ELF4 (Homo sapiens, UniProt Q99607 1-663); conditions: protein: recombinant; tags: N-terminal GST; dsDNA, one strand shown
# Sequence of ELF4 (Q99607 whole entry): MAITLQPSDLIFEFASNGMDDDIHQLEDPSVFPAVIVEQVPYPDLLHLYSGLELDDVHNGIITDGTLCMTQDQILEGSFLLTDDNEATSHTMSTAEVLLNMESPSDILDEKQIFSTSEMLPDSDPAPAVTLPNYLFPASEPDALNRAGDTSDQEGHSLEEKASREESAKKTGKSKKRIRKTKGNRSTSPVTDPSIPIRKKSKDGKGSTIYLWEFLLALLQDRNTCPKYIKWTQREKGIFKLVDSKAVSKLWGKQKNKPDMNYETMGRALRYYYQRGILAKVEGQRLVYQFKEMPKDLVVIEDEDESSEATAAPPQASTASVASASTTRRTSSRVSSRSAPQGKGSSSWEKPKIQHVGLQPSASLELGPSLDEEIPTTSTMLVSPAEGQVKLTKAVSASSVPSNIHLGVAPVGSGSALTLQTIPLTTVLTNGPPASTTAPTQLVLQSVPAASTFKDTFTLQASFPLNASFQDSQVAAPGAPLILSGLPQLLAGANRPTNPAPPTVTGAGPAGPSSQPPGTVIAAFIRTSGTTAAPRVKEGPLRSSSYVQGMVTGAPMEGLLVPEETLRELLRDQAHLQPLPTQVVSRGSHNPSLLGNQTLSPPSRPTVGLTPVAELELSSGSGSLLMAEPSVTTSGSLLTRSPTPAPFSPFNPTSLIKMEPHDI
# In short: as §1
# ELK4 = target: T3, ELK4 (Homo sapiens, UniProt P28324-2 1-405); conditions: protein: recombinant; tags: N-terminal GST; dsDNA, one strand shown
# T3 sequence: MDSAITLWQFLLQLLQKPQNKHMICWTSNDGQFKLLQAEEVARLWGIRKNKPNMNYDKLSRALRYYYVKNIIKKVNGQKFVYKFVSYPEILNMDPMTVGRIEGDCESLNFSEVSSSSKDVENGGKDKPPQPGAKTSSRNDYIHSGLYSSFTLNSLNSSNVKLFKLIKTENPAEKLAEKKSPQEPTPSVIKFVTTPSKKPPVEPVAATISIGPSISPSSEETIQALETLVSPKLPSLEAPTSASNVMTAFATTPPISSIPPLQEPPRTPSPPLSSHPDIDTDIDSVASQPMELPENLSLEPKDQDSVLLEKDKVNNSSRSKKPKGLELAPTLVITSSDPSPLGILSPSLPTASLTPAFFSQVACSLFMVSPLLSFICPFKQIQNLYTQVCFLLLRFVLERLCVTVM
# In short: as §1
# ETV2 = target: T4, ETV2 (Homo sapiens, UniProt O00321 1-342); conditions: protein: recombinant; tags: N-terminal GST; dsDNA, one strand shown
# T4 sequence: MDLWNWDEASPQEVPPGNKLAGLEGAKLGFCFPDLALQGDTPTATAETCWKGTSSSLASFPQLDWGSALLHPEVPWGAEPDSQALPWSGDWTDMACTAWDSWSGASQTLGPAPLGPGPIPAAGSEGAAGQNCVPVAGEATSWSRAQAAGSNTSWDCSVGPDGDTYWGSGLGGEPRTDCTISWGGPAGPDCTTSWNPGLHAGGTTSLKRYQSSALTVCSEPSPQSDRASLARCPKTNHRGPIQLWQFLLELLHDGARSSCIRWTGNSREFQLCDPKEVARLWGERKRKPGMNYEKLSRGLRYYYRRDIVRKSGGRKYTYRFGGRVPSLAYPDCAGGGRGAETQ
# In short: as §1
# ELF3 = target: T5, ELF3 (Homo sapiens, UniProt P78545 1-371); conditions: protein: recombinant; tags: N-terminal GST; dsDNA, one strand shown
# T5 sequence: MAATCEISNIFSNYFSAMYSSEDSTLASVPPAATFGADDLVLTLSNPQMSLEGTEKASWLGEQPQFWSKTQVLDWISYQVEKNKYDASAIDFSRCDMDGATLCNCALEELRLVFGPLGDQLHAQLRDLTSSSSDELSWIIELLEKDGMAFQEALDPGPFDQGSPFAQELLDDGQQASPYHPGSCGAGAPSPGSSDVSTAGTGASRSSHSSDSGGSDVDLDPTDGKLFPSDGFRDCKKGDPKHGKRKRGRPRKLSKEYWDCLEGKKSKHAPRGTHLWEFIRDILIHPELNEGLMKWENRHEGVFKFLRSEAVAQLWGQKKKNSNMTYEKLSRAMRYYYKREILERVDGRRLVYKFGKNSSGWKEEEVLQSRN
# In short: as §1
# CRX = CRX (Homo sapiens, UniProt O43186 1-299); conditions: protein: recombinant; tags: N-terminal GST; dsDNA, one strand shown
# Sequence of CRX (O43186 whole entry): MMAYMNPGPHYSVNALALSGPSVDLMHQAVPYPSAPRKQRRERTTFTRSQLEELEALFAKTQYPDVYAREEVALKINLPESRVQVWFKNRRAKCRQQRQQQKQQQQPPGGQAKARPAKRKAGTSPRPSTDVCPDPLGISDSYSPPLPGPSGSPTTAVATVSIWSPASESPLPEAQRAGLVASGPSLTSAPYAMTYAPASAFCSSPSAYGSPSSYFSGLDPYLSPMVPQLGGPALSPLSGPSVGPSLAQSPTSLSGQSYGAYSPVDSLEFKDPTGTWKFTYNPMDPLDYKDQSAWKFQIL
# In short: as §1
# ETV1 = ETV1 (Homo sapiens, UniProt P50549 1-477); conditions: protein: recombinant; tags: N-terminal GST; dsDNA, one strand shown
# Sequence of ETV1 (P50549 whole entry): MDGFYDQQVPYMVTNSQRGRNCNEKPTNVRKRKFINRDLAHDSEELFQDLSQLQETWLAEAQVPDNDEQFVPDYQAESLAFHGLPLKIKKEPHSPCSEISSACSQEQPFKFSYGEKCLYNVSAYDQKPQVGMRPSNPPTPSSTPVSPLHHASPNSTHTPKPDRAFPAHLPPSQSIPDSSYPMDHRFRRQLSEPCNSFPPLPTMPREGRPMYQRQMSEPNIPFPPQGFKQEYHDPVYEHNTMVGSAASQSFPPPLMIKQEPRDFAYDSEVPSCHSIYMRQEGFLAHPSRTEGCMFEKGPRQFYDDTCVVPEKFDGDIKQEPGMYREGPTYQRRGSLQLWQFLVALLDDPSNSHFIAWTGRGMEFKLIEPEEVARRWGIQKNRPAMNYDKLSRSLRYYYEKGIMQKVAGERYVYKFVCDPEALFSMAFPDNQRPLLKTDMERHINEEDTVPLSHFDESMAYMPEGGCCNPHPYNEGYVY
# In short: as §1
# ERF = target: T6, ERF (Homo sapiens, UniProt P50548 1-548); conditions: protein: recombinant; tags: N-terminal GST; dsDNA, one strand shown
# T6 sequence: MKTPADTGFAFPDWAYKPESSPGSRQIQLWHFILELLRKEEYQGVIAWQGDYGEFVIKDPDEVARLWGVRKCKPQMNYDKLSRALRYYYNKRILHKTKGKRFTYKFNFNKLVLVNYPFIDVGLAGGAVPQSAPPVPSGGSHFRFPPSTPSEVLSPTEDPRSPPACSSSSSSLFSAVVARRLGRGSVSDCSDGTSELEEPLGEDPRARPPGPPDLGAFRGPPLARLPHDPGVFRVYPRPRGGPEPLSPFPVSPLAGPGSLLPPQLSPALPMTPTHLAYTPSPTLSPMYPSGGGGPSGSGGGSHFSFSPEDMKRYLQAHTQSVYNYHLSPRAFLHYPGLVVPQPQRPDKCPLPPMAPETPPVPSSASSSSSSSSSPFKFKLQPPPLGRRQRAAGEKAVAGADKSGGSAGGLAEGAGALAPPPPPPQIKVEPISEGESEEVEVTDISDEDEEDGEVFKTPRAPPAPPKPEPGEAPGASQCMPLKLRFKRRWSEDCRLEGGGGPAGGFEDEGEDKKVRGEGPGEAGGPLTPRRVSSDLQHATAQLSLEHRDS
# In short: as §1
# ETV3L = target: T7, ETV3L (Homo sapiens, UniProt Q6ZN32 1-361); conditions: protein: recombinant; tags: N-terminal GST; dsDNA, one strand shown
# T7 sequence: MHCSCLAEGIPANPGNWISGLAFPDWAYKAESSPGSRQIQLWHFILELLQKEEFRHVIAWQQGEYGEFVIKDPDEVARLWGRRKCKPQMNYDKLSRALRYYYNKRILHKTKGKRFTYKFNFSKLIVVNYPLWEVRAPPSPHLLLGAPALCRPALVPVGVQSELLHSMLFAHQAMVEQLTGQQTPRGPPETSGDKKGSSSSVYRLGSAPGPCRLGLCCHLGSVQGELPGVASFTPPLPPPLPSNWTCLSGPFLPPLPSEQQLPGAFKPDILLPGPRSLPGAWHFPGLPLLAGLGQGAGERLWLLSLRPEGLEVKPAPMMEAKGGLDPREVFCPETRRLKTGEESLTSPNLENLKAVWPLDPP
# In short: as §1
# ETS2 = target: T8, ETS2 (Homo sapiens, UniProt P15036 1-469); conditions: protein: recombinant; tags: N-terminal GST; dsDNA, one strand shown
# T8 sequence: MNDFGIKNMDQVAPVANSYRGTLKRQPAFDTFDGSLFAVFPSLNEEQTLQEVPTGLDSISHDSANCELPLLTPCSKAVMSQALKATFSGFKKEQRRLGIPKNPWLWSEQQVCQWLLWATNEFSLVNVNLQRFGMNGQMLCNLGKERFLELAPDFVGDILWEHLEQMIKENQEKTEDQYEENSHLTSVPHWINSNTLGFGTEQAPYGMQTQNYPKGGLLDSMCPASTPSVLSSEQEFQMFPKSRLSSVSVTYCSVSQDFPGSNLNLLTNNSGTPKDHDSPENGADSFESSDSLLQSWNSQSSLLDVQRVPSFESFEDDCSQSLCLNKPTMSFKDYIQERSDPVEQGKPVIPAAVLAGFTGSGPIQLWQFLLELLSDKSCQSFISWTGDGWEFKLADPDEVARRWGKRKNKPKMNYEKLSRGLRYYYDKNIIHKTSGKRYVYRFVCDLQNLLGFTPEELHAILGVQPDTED
# In short: as §1
# SPDEF = target: T9, SPDEF (Homo sapiens, UniProt O95238 1-335); conditions: protein: recombinant; tags: N-terminal GST; dsDNA, one strand shown
# T9 sequence: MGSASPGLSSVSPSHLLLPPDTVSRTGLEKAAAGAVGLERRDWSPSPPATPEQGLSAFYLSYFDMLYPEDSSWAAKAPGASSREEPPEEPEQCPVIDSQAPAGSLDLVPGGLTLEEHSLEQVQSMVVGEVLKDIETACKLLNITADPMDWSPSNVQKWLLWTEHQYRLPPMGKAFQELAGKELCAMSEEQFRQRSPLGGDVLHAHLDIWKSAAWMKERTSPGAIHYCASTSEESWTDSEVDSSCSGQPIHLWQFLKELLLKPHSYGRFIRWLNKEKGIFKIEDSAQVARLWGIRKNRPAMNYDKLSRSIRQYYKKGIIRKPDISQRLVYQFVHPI
# In short: as §1
# ETV7 = target: T10, ETV7 (Homo sapiens, UniProt Q9Y603 1-341); conditions: protein: recombinant; tags: N-terminal GST; dsDNA, one strand shown
# T10 sequence: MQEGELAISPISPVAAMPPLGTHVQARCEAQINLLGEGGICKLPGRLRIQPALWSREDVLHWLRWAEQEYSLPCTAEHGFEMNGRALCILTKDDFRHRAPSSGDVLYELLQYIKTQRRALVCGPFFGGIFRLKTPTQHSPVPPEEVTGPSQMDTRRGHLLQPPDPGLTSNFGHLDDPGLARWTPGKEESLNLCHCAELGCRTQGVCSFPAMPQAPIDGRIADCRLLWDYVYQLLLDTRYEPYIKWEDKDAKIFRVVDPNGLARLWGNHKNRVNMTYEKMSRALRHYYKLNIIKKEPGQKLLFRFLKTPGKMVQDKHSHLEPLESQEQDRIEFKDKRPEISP
# In short: as §1
# ELF5 = target: T11, ELF5 (Homo sapiens, UniProt Q9UKW6-2 1-255); conditions: protein: recombinant; tags: N-terminal GST; dsDNA, one strand shown
# T11 sequence: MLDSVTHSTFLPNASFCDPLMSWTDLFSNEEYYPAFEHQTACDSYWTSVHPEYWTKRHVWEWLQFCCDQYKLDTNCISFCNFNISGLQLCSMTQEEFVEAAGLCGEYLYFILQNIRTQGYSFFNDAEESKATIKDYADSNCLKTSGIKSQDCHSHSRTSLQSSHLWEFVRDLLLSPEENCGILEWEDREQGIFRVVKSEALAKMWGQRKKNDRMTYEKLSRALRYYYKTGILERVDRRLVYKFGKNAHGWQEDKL
# In short: as §1
# ETV3 = target: T12, ETV3 (Homo sapiens, UniProt P41162-2 1-143); conditions: protein: recombinant; tags: N-terminal GST; dsDNA, one strand shown
# T12 sequence: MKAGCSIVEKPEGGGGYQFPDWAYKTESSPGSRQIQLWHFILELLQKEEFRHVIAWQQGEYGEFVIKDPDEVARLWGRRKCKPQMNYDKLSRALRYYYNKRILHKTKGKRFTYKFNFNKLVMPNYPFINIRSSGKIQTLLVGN
# In short: as §1
# ETV6 = ETV6 (Homo sapiens, UniProt P41212 1-452); conditions: protein: recombinant; tags: N-terminal GST; dsDNA, one strand shown
# Sequence of ETV6 (P41212 whole entry): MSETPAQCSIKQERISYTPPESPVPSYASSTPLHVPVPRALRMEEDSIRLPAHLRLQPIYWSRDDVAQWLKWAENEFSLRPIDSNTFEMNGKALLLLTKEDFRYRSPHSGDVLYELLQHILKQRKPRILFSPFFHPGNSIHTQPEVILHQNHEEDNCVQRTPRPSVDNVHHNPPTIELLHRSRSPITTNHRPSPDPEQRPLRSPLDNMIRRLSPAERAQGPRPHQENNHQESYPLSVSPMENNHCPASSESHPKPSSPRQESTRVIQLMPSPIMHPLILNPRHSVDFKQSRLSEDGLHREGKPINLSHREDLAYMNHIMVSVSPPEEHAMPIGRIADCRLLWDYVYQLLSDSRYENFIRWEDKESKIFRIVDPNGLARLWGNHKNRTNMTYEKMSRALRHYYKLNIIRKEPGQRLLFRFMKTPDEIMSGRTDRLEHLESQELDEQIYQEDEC
# In short: as §1
sequence,measurement,setting,value
GTATAT,binding signal,FEV,"1.06 fold enrichment (6-mer frequency, TF over GST control)"
same,binding signal,ETV5,"1.19 fold enrichment (6-mer frequency, TF over GST control)"
same,binding signal,HSF1,"1.04 fold enrichment (6-mer frequency, TF over GST control)"
same,binding signal,SPIC,"1.18 fold enrichment (6-mer frequency, TF over GST control)"
same,binding signal,ELF4,"1.17 fold enrichment (6-mer frequency, TF over GST control)"
same,binding signal,ELK4,"1.21 fold enrichment (6-mer frequency, TF over GST control)"
same,binding signal,ETV2,"1.12 fold enrichment (6-mer frequency, TF over GST control)"
same,binding signal,ELF3,"1.02 fold enrichment (6-mer frequency, TF over GST control)"
same,binding signal,CRX,"1.07 fold enrichment (6-mer frequency, TF over GST control)"
same,binding signal,ETV1,"1.18 fold enrichment (6-mer frequency, TF over GST control)"
same,binding signal,ERF,"1.11 fold enrichment (6-mer frequency, TF over GST control)"
same,binding signal,ETV3L,"1.16 fold enrichment (6-mer frequency, TF over GST control)"
same,binding signal,ETS2,"1.14 fold enrichment (6-mer frequency, TF over GST control)"
same,binding signal,SPDEF,"1.37 fold enrichment (6-mer frequency, TF over GST control)"
same,binding signal,ETV7,"1.13 fold enrichment (6-mer frequency, TF over GST control)"
same,binding signal,ELF5,"1.15 fold enrichment (6-mer frequency, TF over GST control)"
same,binding signal,ETV3,"1.25 fold enrichment (6-mer frequency, TF over GST control)"
same,binding signal,ETV6,"1.09 fold enrichment (6-mer frequency, TF over GST control)"
